# Screening results: PubChem BioAssay, Broad Institute
# aSyn 5UTR act = Activators via SNCA 5'UTR binding, MLPCN; alpha-synuclein 5'UTR reporter, activators screen; activity score, % (tested at 7.5 µM), hits read low; 300,000 compounds, 7.1% hits; AID 1814; in the data active means activity score below about -60%
# Starred values were filed as active, the others as inactive. A selection follows.
SMILES,aSyn 5UTR act
O=[N+]([O-])c1cc(S(=O)(=O)NCCN2CCOCC2)ccc1Sc1nnnn1-c1ccccc1,-96*
O=C(NC12CC3CC(CC(C3)C1)C2)c1ccc([N+](=O)[O-])o1,-200*
CCc1ccc(C(=O)N/N=C/c2cccc3ccccc23)nc1,-125*
CCN(CC)S(=O)(=O)c1cc(C(=O)NC2CCCCC2)ccc1C,-111*
CN(c1cnn(-c2ccccc2)c(=O)c1Cl)n1cccc1,-83*
Cc1ccc(NC(=O)Nc2ccc3c(c2)nc(C)n3C)cc1C,-127*
O=C(OCc1ccccn1)c1ccc(COc2ccc3ccccc3c2)o1,-104*
CC(C)C1Oc2ccccc2C(=O)N(CC(=O)c2ccc3c(c2)OCCO3)C1=O (stereo not drawn),-224*
Cc1ccc(OCCn2c(NC(=O)c3ccco3)nc3ccccc32)cc1,67
COc1ccccc1C(=O)Nc1cc2cc(Cl)ccc2oc1=O,-123*
CCOC(=O)C(C)Oc1cccc2c(=O)n(CC(=O)NCc3ccc4c(c3)OCO4)ccc12 (stereo not drawn),65
O=[N+]([O-])c1ccc(-c2nc(C(Cl)Cl)c3ccccc3n2)cc1,129
CCOC(=O)C(C)Oc1cccc2c(=O)n(CC(=O)NCc3ccc(F)cc3)ccc12 (stereo not drawn),68
O=C(/C=C/c1ccco1)Nc1cccc(NC(=O)/C=C/c2ccco2)n1,-193*
Cc1nc(SCC(=O)N2CCc3ccccc32)n[nH]1,-68*
CCOC(=O)/C=c1\s/c(=C\c2c(OC)ccc3ccccc23)c(=O)n1CC(=O)NCC1CCCO1 (stereo not drawn),71
Oc1ccccc1-c1cc(-c2ccco2)[nH]n1,-256*
O=[N+]([O-])c1ccc(O)c(/C=N/Nc2ncnc3c2cnn3-c2ccccc2)c1,66
CCC1CCc2c(sc(NC(=O)c3cccnc3)c2C(N)=O)C1 (stereo not drawn),-99*
O=C(NC1CC1)c1ccc2c(Cl)c3c(nc2c1)CCCC3,-87*
O=C(Nc1ccc2c(c1)oc1ccccc12)c1ccncc1,-207*
CC(=O)N/N=C\c1ccccc1OC/C=C/c1ccccc1,-128*
CCC(C)NC(=S)Nc1ccc2nc(N3CCN(CC)CC3)cc(C)c2c1 (stereo not drawn),-95*
O=[N+]([O-])c1ccc(Cl)c(/C=N/NC(=S)Nc2ccccc2)c1,-79*
CCCCN(CC)C(=O)c1cc2cc3ccc(OC)cc3nc2o1,-111*
SMILES,aSyn 5UTR act
Cc1sc(NC(=O)c2ccccc2F)c(CN2CCCCC2)c1C,-124*
CCN(CC)c1ccc(/C=N/NC(=O)c2cccc(S(=O)(=O)Nc3ccccc3OC)c2)c(O)c1,95
Cc1ccc(OCc2nc(-c3cccs3)no2)c([N+](=O)[O-])c1,-64*
O=C/C(=C\Nc1ccccn1)c1nc2ccccc2o1,-107*
COC(=O)c1ccc(COc2cc(C)ccc2C)o1,-149*
COc1ccc(OCC(=O)Nc2cccc(NC(=O)COc3ccc(OC)cc3)n2)cc1,-136*
O=C(N/N=C/C=C/c1ccccc1)c1cccs1,-156*
COc1cc(C(=O)NCC(=O)N2CCN(S(=O)(=O)c3cc(C)ccc3C)CC2)cc(OC)c1OC,-75*
O=c1cc(-c2ccccc2)[nH]c2cc(Cl)ccc12,104
COc1ccc2nc(N(CCN(C)C)C(=O)c3ccc4c(c3)OCCO4)sc2c1,-72*
c1ccc(Cn2c(Sc3nnnn3-c3ccccc3)nnc2-c2ccccc2)cc1,-74*
CN(C(=O)C1CCOC1)c1nnc(-c2ccccn2)s1 (stereo not drawn),-67*
CCOc1cccc2cc(-c3nnc(NCc4ccco4)s3)c(=O)oc12,-171*
CCN1C(=S)SC(=O)C1=C1C=C(C)N(Cc2ccco2)C(C)=C1,-132*
COc1ccc(C(=O)NCCS(=O)(=O)NCCc2ccccc2)cc1,-72*
CCOc1ccc(C(=O)NCc2cccs2)cc1,-105*
O=C(N/N=C/c1ccccc1F)NC12CC3CC(CC(C3)C1)C2,-115*
Cc1ccc(-c2noc(CN3CCCCC3)n2)cc1,-126*
O=C(COC(=O)c1ccc(O)cc1O)c1ccc(Cl)cc1,-96*
Nc1ccc(SC(F)(F)F)cc1,-70*
Cc1cccc(NC(=O)Nc2cccc(F)c2)n1,-119*
O=c1[nH]c(/C=C/c2ccccc2Cl)nc2ccccc12,-265*
Nc1ccc(-c2nc3ncccc3o2)c(O)c1,-176*
Cc1ccnc(NC(=S)NC(=O)/C=C/c2ccccc2)c1,-68*
O=C(Oc1ccc2ccccc2c1Cl)N1CCCC1,-79*
SMILES,aSyn 5UTR act
O=C(Nc1cnc2ccccc2c1)c1ccncc1,-110*
C/C=C/c1ccc(OCCOc2cc(C=O)ccc2OC)c(OC)c1,-105*
Cc1oc2cc(O)ccc2c(=O)c1-c1cnn(-c2ccccc2)c1,-77*
O=C1c2ccccc2NC(c2ccccc2O)N1c1ccc(F)cc1 (stereo not drawn),-98*
Cc1ccc(S(=O)(=O)Cc2ccc(C(=O)N3CCN(c4cccc(C)c4C)CC3)o2)cc1,88
CCN(CC)c1ccc(C=N/C(C#N)=C(\N)C#N)cc1,-138*
CN(C)c1ccc(/C=C(\C#N)c2ccccn2)cc1,102
Cc1cccc(C)c1N=C1SC(CC(=O)Nc2c(C)cccc2C)C(=O)N1CCc1ccccn1 (stereo not drawn),67
CCCCn1cnc2c(oc3ccccc32)c1=O,-121*
COc1cc(Cl)ccc1OCc1cc(C(=O)N2C[C@H]3CC[C@H]2C3)no1,-130*
CN(C)/C=N/c1nc(-c2ccc3c(c2)OCO3)cs1,-171*
Cc1ccc2oc3nc(C)c(C(=O)O)cc3c(=O)c2c1,-103*
Cc1nnsc1S(=O)c1ccc(Br)cc1 (stereo not drawn),-148*
COc1cc(OC)c(C(=O)/C=C/c2ccccc2)c(O)c1O,-92*
Cn1c(N)c(C(=O)/C=C/c2ccccc2)c(=O)[nH]c1=O,-140*
CC(=O)c1ccc(Nc2ccc([N+](=O)[O-])c3nonc23)cc1,-104*
CCc1ccc(NC(=O)[C@H](C)NC(=O)C2CCN(C(=O)[C@@H](N)C(C)C)CC2)cc1,-110*
Cc1c(O)ccc(/C(Cc2ccc3ccccc3n2)=N\O)c1O,-76*
CSCc1ccc(C(=O)Nc2cccc(C)c2C)cc1,-82*
O=C(Nc1nc2ccccc2[nH]1)c1cccc(F)c1,-62*
COc1ccccc1OCC(=O)N/N=C/c1c(O)ccc2ccccc12,60
O=C(Nc1ccc(Cl)cc1Cl)c1csc(-c2cccnc2)n1,-72*
CCN(CC)C(=O)COc1ccc(-c2ccccc2)cc1,-116*
COc1ccc(NC(=O)c2ccc(Oc3ncccn3)cc2)cc1,-84*
CC(C)c1ccc2oc(-c3cc(N)ccc3O)nc2c1,-95*
SMILES,aSyn 5UTR act
CCc1ccc(O)c(-c2cc(C(=O)Nc3cccnc3)[nH]n2)c1,-162*
S=c1nc(-c2ccc(Br)cc2)oc2c1CCCC2,-184*
CCN(C(=O)c1ccco1)c1nnc(-c2cccnc2)s1,-137*
COc1ccc(C(=O)Nc2cccc(-c3nnc(-c4ccco4)o3)c2)cc1,-93*
COc1ccc(-c2nnc(SCc3ccccc3)n2N)cc1,-142*
Cn1nc(-c2ccc(N3CCCCC3)c(NC(=O)c3ccco3)c2)c2ccccc2c1=O,67
COc1ccc(Nc2oc(-c3ccccc3F)nc2C#N)cc1,-103*
Cn1cc(NC(=O)OCc2ccc(Cl)cc2)c(C(F)(F)F)n1,-109*
c1ccc(Nc2nc(NCc3ccco3)c3ccccc3n2)cc1,-67*
CC(C)c1ccc(CNc2ncc(Br)cn2)cc1,-153*
Cc1[nH]c2ccccc2c1/C=C/c1nc2ccccc2c(=O)[nH]1,-98*
COc1cccc(C(=O)Nc2nnc(C3CCCO3)s2)c1 (stereo not drawn),-99*
O=c1[nH]c2ccc(NCc3ccc(OCc4ccccc4Cl)cc3)cc2[nH]1,-80*
COc1cccc(NC(=O)CN(C)C(=O)C2CCN(C(=O)c3ccccc3C)CC2)c1,-97*
COC(=O)Cn1c(=NC(=O)c2ccc(Cl)s2)sc2cc(C)ccc21,-184*
CSc1nc(-c2ccc(Cl)cc2)nn1S(=O)(=O)c1ccc(Cl)cc1,-74*
Clc1ccccc1CONc1ncnc2nonc12,-91*
FC(F)Sc1ccc(NC(=S)NCC2CCCCC2)cc1,-67*
O=C(CSc1ccccn1)Nc1ccc2c(c1)oc1ccccc12,-122*
Nc1c(C(=O)Nc2ccccc2F)sc2nc(-c3cccnc3)ccc12,-88*
CCOC(=O)N/N=C/C=C/c1ccccc1,-105*
CC(=O)c1cccc(OCc2cc(C(=O)N3C[C@H]4CC[C@H]3C4)no2)c1,-134*
O=C(/C=C/c1ccco1)c1ccccc1O,-65*
